Several values for one entry are separate records, joined by “and”; a condition that tells them apart may be missing. Equal entries are not always repeated. Inconclusive results are not listed. Unmarked numbers belong to inactive results. Activity calls are given as the source filed them. No rule for the calls is given here.
Assay: dose response, V. cholerae BH1651, dry powder (AID 651847)
Conditions: V. cholerae BH1651 luxOD47E, luciferase light induction, 6 h; at 80 µM (top of the series) unless noted

| Compound | activation (light induction) |
| --- | --- |
| CCn1nnnc1NCc1ccc(N2CCCC2)cc1 | -12.5% |
| O=C(Cc1ccc(-c2ccccc2)cc1)NC1CC1 | 25% (active) |
| CCn1nnnc1NCc1cccc(N2CCCC2)c1 | -33.3% |
| CS(=O)(=O)c1ccc(CC(=O)NC2CCCC2)cc1 | -25% |
| O=C(Cc1ccc(-c2ccccc2)cc1)NC1CCC1 | 0% |
| O=C(Cc1cccc(OC(F)(F)F)c1)NC1CCCC1 | 0% |
| CCc1ccccc1NCc1ccc(N2CCCC2)cc1 | -16.7% |
| CCn1nnnc1NCc1cccc(OC)c1 | -25% |
| CCn1nccc1NCc1ccc(N2CCCC2)cc1 | 12.5% |
| COc1ccc(CC(=O)NC2CCCC2)cc1 | 12.5% |
| O=C(Cc1ccc(-c2ccccc2)cc1)NC1CCCCC1 | -12.5% |
| CCCn1nnnc1NCc1ccc(N2CCCC2)cc1 | -25% |
| CCn1nnnc1NCc1ccc(N2CCCCC2)cc1 | 0% [at 28.5 µM] |
| CC(C)(C)OC(=O)N1CC(NC(=O)Cc2ccc(-c3ccccc3)cc2)C1 | 0% |
| CCC(CC)NC(=O)Cc1ccc(-c2ccccc2)cc1 | -16.7% |
| CCCn1nnnc1NCc1ccc(C(C)C)cc1 | 50% |
| CCn1nnnc1CCc1ccc(N2CCCC2)cc1 | -12.5% |
| CCn1nnc(NCc2ccc(C)cc2)n1 | 16.7% |
| CC(C)c1ccc(CNc2nnnn2C)cc1 | 37.5% |
| CCCCn1nnnc1NCc1ccc(N2CCCC2)cc1 | -25% |

| Compound | activation (light induction) |
| --- | --- |
| Cn1nnnc1NCc1ccc(N2CCCC2)cc1 | -25% |
| Cc1ccc(Cn2nnnc2NCc2ccc(N3CCCC3)cc2)cc1 | -12.5% |
| Cc1ccccc1CC(=O)NC1CCCC1 | 12.5% |
| c1ccc(Cn2nnc(NCc3ccc(N4CCCC4)cc3)n2)cc1 | -50% |
| CCn1nnnc1NCc1ccc(C(C)C)cc1 | -4.17% and 0% |
| c1ccc(Cn2nnnc2NCc2ccc(N3CCCC3)cc2)cc1 | 0% |
| CCCn1nnnc1NCc1ccccc1Cl | 25% |
| CCn1nnc(CCc2ccc(N3CCCC3)cc2)n1 | -25% |
| CC1(NC(=O)Cc2ccc(-c3ccccc3)cc2)COC1 | 0% |
| CCn1nccc1/N=C/c1ccc(N2CCCC2)cc1 | 0% |
| O=C(NCc1ccc(-c2ccccc2)cc1)C1CCCC1 | 12.5% |
| O=C(Cc1ccc(-c2ccccc2)cc1)NC1CCCC1 | 0% |
| CCC(C)NC(=O)Cc1ccc(-c2ccccc2)cc1 (stereo not given) | 0% |
| CCn1nnnc1NCc1ccccc1N1CCCC1 | 0% |
| CC(C)NC(=O)Cc1ccc(-c2ccccc2)cc1 | 25% |
| O=C(Cc1cccc(F)c1)NC1CCCC1 | 0% |
| O=C(Cc1ccccc1C(F)(F)F)NC1CCCC1 | 0% |
| c1ccc(-n2nnnc2NCc2ccc(N3CCCC3)cc2)cc1 | 37.5% |
| O=C(Cc1ccccc1F)NC1CCCC1 | -12.5% |
| O=C(Cc1ccc(-c2ccccc2)cc1)NC1CCOCC1 | -12.5% |
